Inconclusive results are not listed. Entries that show only a call come without a potency. Calls of active or inactive are those of the source. The call rests on the fitted dose curve; in most records, active means well fitted inhibition curve with a large enough effect; inconclusive means small, poorly fitted or top-dose-only effect; inactive means flat fitted curve, though single readings scatter.
Assays:
Assay in all cases: qHTS profiling for inhibitors of Plasmodium falciparum proliferation (AID 504749); further: nearly all actives have a fitted effect of over 60% in size
Details in all cases: P. falciparum in erythrocytes, SYBR Green DNA, 72 h; series mostly up to 28.7 µM
P93_24 = tested on: P93_24
In short: (§1)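 Readout was DNA-dye fluorescence from lysed cultures, ex 485/em 535 nm. Parasitized red cells had grown 72 h with compound; data scaled between 0.29 uM artemisinin and DMSO wells and corrected using vehicle-only plates.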

P94_40 = tested on: P94_40
In short: as §1

PAD = tested on: PAD
In short: as §1

PC15 = tested on: PC15
In short: as §1

PC26 = tested on: PC26
In short: as §1

PC49 = tested on: PC49
In short: as §1

SC27B = tested on: SC27B
In short: as §1

TAB109 = tested on: TAB109
In short: as §1

TAB113 = tested on: TAB113
In short: as §1

TAB165 = tested on: TAB165
In short: as §1
Potency means the concentration at half of the fitted maximal effect.

Row | Compound | Potency (P93_24) | Potency (P94_40) | Potency (PAD) | Potency (PC15) | Potency (PC26) | Potency (PC49) | Potency (SC27B) | Potency (TAB109) | Potency (TAB113) | Potency (TAB165)
1 | CC(O)C(O)[C@H]1CNc2nc(N)[nH]c(=O)c2N1 (stereo not given in full) | inactive | inactive | inactive | inactive | inactive | inactive | inactive | inactive | inactive | inactive
2 | CC(C)NC[C@H](O)COc1ccc(CC(N)=O)cc1 | – | inactive | inactive | inactive | inactive | inactive | inactive | inactive | inactive | inactive
3 | CN1C2CCC1CC(OC(c1ccccc1)c1ccccc1)C2 (stereo not given) | – | – | – | – | – | 2 µM (active) | inactive | – | inactive | –
4 | CCCCCCCCCCCCCCCCCCOC[C@H](COP(=O)([O-])OCC[N+](C)(C)C)OC | inactive | inactive | inactive | inactive | – | inactive | inactive | inactive | inactive | inactive
5 | c1ccc(C2CN3CCSC3=N2)cc1 (stereo not given) | 2.82 µM (active) | 3.55 µM (active) | 7.94 µM (active) | 2.82 µM (active) | 15.1 µM (active) | – | 10 µM (active) | 4.47 µM (active) | 11.2 µM (active) | 5.01 µM (active)
6 | CCCCCCCCCCCCCCC[C@H](O)[C@H](N)CO | inactive | inactive | inactive | inactive | inactive | inactive | inactive | inactive | inactive | inactive

— PubChem BioAssay (NCATS)
